The antibiotic and cytotoxicity screens of Wong et al. (2023)
Hit rate of the full screen: of about 39,000 compounds, about 1,500 (3.8%) were called active. The entries come from a sample that favours actives as a whole.

system: HSkMC (human skeletal muscle cells); assay: cytotoxicity call (relative viability < 0.9); details: 10 µM

Row | SMILES | cytotoxicity call
1 | C[C@H](CO)N1C[C@H](C)[C@@H](CN(C)Cc2ccc(-c3ccccc3)cc2)Oc2ccc(NC(=O)Nc3cccc4ccccc34)cc2C1=O | inactive
2 | Cc1noc(C)c1S(=O)(=O)Nc1ccc2c(c1)C(=O)N([C@H](C)CO)C[C@H](C)[C@H](CN(C)S(=O)(=O)c1cn(C)cn1)OCCCC[C@@H](C)O2 | inactive
3 | C[C@H]1CN([C@@H](C)CO)C(=O)Cc2cc(NC(=O)Nc3ccc4c(c3)OCO4)ccc2O[C@@H]1CN(C)C(=O)Nc1cccc2ccccc12 | inactive
4 | C[C@@H]1CCCCO[C@H](CN(C)Cc2ccc(C(F)(F)F)cc2)[C@H](C)CN([C@@H](C)CO)C(=O)c2cc(NC(=O)NC3CCCCC3)ccc2O1 | active
5 | C[C@@H]1CN([C@@H](C)CO)C(=O)c2c(c3ccccc3n2C)-c2ccccc2CO[C@@H]1CN(C)C(=O)[C@H](C)c1ccccc1 | inactive
6 | COc1ccc(NC(=O)N(C)C[C@@H]2Oc3c(NC(=O)Nc4cccc5ccccc45)cccc3C(=O)N([C@H](C)CO)C[C@H]2C)cc1 | inactive
7 | C#CC1(O)CCC2C3CCC4=CCCCC4C3C(=C)CC21CC (stereo not given) | inactive
8 | CCC(=O)Nc1ccc(Cl)cc1 | inactive
9 | C[C@H]1CN([C@@H](C)CO)C(=O)c2cc(NS(=O)(=O)c3ccc(Cl)cc3)ccc2O[C@H]1CN(C)Cc1ccc(-c2ccccc2)cc1 | inactive
10 | C[C@H](CO)N1C[C@H](C)[C@H](CN(C)C(=O)NC2CCCCC2)OCc2ccccc2-c2c(n(C)c3ccccc23)C1=O | inactive
11 | COc1ccc2c3c([nH]c2c1)[C@@H](CO)N(C[C@]13CCN(CC1)CC1CCCCC1)C(=O)Nc1cccc(c1)F | active
12 | C[C@H](CO)N1C[C@H](C)[C@H](CN(C)C(=O)Nc2ccc(F)cc2)Oc2c(NC(=O)Nc3cccc4ccccc34)cccc2C1=O | inactive
13 | C[C@@H]1CN([C@@H](C)CO)C(=O)c2cc(C#Cc3ccccc3F)cnc2O[C@@H]1CN(C)C(=O)Cc1ccncc1 | inactive
14 | CC(C)C(N)C(=O)O (stereo not given) | inactive
15 | COC1CC(OC2C(C)=CCC3CC(CC4(CCC(C)C(C5CCCCC5)O4)O3)OC(=O)C3C=C(C)C(=NO)C4OCC(=CC=CC2C)C34O)OC(C)C1O (stereo not given) | active
16 | C[C@@H]1CN([C@H](C)CO)C(=O)c2cccc(NC(=O)C3CCCCC3)c2O[C@@H]1CN(C)C(=O)Nc1ccc(C(F)(F)F)cc1 | inactive
17 | COc1ccc(CN(C)C[C@@H]2OCCCC[C@@H](C)Oc3ccc(NC(=O)NC(C)C)cc3C(=O)N([C@H](C)CO)C[C@H]2C)cc1 | inactive
18 | COc1cc2nc(N3CCCN(Cc4ccccc4)CC3)nc(NC3CCN(Cc4ccccc4)CC3)c2cc1OC | inactive
19 | Cc1ccc(S(=O)(=O)Nc2ccc3c(c2)C(=O)N([C@H](C)CO)C[C@H](C)[C@@H](CN(C)Cc2ccc(C(F)(F)F)cc2)O3)cc1 | inactive
20 | C[C@H](CO)N1C[C@H](C)[C@H](CN(C)Cc2ccc(Cl)c(Cl)c2)Oc2c(NC(=O)Nc3ccccc3)cccc2C1=O | inactive

Row | SMILES | cytotoxicity call
21 | COc1ccc2c3c([nH]c2c1)[C@H](CO)N(CC1CCCCC1)C[C@]13CCN(CC1)C(=O)NC1CCCC1 | active
22 | C=C(C)C1CCC2(CO)CCC3(C)C(CCC4C5(C)CCC(O)C(C)(C)C5CCC43C)C12 (stereo not given) | active
23 | COc1ccccc1S(=O)(=O)N1C[C@H](O)COC[C@H]2O[C@@H](CC(=O)O)CC[C@@H]21 | inactive
24 | Cc1ccc(S(=O)(=O)Nc2ccc3c(c2)C(=O)N([C@@H](C)CO)C[C@H](C)[C@@H](CN(C)Cc2ccc(-c4ccccc4)cc2)O3)cc1 | inactive
25 | COc1ccc(NC(=O)Nc2cccc3c2O[C@@H](CN(C)Cc2ccc(Cl)c(Cl)c2)[C@H](C)CN([C@@H](C)CO)C3=O)cc1 | inactive
26 | C[C@@H]1CN([C@@H](C)CO)C(=O)Cc2cc(NC(=O)CCC(F)(F)F)ccc2O[C@H]1CN(C)Cc1ccc(-c2ccccc2)cc1 | active
27 | CC[C@@]1(O)C[C@H](O[C@H]2C[C@H](N(C)C)[C@H](O[C@H]3C[C@H](O)[C@H](O[C@H]4CCC(=O)[C@H](C)O4)[C@H](C)O3)[C@H](C)O2)c2c(cc3c(c2O)C(=O)c2c(O)cccc2C3=O)[C@H]1C(=O)OC | active
28 | CC1(C)OC(=O)C2(C(=O)O1)[C@@H](c1ccc(-c3ccc(-c4ccc(O)cc4)cc3)cc1)CC(=O)C[C@H]2c1ccccc1 | inactive
29 | C[C@@H]1CCCCO[C@@H](CN(C)C(=O)Nc2cccc3ccccc23)[C@@H](C)CN([C@H](C)CO)C(=O)c2cc(NC(=O)C3CCCCC3)ccc2O1 | active
30 | C[C@H]1CN([C@@H](C)CO)C(=O)c2cc(Br)cnc2O[C@H]1CN(C)Cc1ccccc1C(=O)O | inactive
31 | COc1ccccc1CNC(=O)C[C@@H]1C[C@H]2c3cc(NC(=O)C4CCOCC4)ccc3O[C@H]2[C@@H](CO)O1 | inactive
32 | COc1ccc(NC(=O)N(C)C[C@@H]2OCCCC[C@H](C)Oc3ccc(NC(=O)NC4CCCCC4)cc3C(=O)N([C@H](C)CO)C[C@@H]2C)cc1 | inactive
33 | C[C@@H]1CCCCO[C@@H](CN(C)C(=O)C2CCCCC2)[C@@H](C)CN([C@@H](C)CO)C(=O)c2cc(NC(=O)Cc3ccccc3)ccc2O1 | inactive
34 | C[C@@H]1CN([C@@H](C)CO)C(=O)c2cc(NC(=O)c3ccccc3)ccc2O[C@@H](C)CCCCO[C@H]1CN(C)CC1CCCCC1 | inactive
35 | CN(C)C(=O)C[C@H]1C=C[C@@H](NC(=O)C2CCOCC2)[C@H](CO)O1 | inactive
36 | COc1ccc(CN(C)C[C@@H]2Oc3c(NC(=O)Nc4ccc(C(F)(F)F)cc4)cccc3C(=O)N([C@H](C)CO)C[C@H]2C)cc1 | active
37 | CN(C)C(=O)C[C@H]1C=C[C@@H](NC(=O)C2CC2)[C@@H](CO)O1 | inactive
38 | COc1cccc(NC(=O)N2C[C@@H](O)COC[C@H]3O[C@H](CC(=O)NCCCN4CCOCC4)CC[C@@H]32)c1 | inactive
39 | C[C@@H]1CCCCO[C@H](CN(C)Cc2ccc(C(F)(F)F)cc2)[C@@H](C)CN([C@@H](C)CO)C(=O)c2cc(NC(=O)Nc3ccc4c(c3)OCO4)ccc2O1 | active
40 | C[C@@H]1CCCCO[C@H](CN(C)Cc2ccc(C(=O)O)cc2)[C@H](C)CN([C@@H](C)CO)C(=O)c2cc(NS(=O)(=O)c3ccc(F)cc3)ccc2O1 | inactive

Row | SMILES | cytotoxicity call
41 | C[C@@H]1CN([C@@H](C)CO)S(=O)(=O)c2ccc(C#Cc3ccccc3)cc2O[C@H]1CN(C)C(=O)Cc1ccccn1 | inactive
42 | C[C@@H]1CN([C@@H](C)CO)C(=O)Cc2cc(NC(=O)Nc3ccc(C(F)(F)F)cc3)ccc2O[C@H]1CN(C)Cc1ccc(C(=O)O)cc1 | inactive
43 | COc1ccc(S(=O)(=O)N(C)C[C@H]2Oc3c(NC(=O)c4cc(C)nn4C)cccc3C(=O)N([C@H](C)CO)C[C@H]2C)cc1 | inactive
44 | C[C@@H]1CCCCO[C@H](CN(C)Cc2ccccc2)[C@@H](C)CN([C@@H](C)CO)C(=O)c2cc(NC(=O)CCC(F)(F)F)ccc2O1 | inactive
45 | CCCNC(=O)N(C)C[C@@H]1Oc2cc(C#Cc3cccc(F)c3)ccc2S(=O)(=O)N([C@H](C)CO)C[C@@H]1C | inactive
46 | O=C(N[C@H](c1ccc(F)cc1)c1ccc2ccccc2n1)C1CCN(Cc2ccc(Oc3ccccc3)cc2)CC1 | inactive
47 | C[C@@H]1CCCCO[C@@H](CN(C)C(=O)c2ccccc2)[C@@H](C)CN([C@H](C)CO)C(=O)c2cc(NC(=O)NC3CCCCC3)ccc2O1 | inactive
48 | COC1C=COC2(C)Oc3c(C)c(O)c4c(O)c(c5c(nc6cc(C)ccn65)c4c3C2=O)NC(=O)C(C)=CC=CC(C)C(O)C(C)C(O)C(C)C(OC(C)=O)C1C (stereo not given) | inactive
49 | C[C@@H]1CN([C@@H](C)CO)C(=O)Cc2cc(NC(=O)C3CCCCC3)ccc2O[C@@H]1CN(C)Cc1ccc(Cl)c(Cl)c1 | active
50 | C[C@@H]1CCCCO[C@@H](CN(C)C(=O)Nc2ccccc2)[C@H](C)CN([C@H](C)CO)C(=O)c2cc(NC(=O)CCC(F)(F)F)ccc2O1 | inactive
51 | COc1ccc(S(=O)(=O)N(C)C[C@@H]2OCc3cn(nn3)CCCC(=O)N([C@@H](C)CO)C[C@H]2C)cc1 | inactive
52 | COC(=O)c1c2oc(c1C(=O)OC)C(=O)N[C@H](Cc1ccccc1)Cn1cc(nn1)CNC(=O)[C@H](Cc1ccccc1)NC(=O)N[C@@H](CO)CC2 | inactive
53 | C[C@H]1CN([C@@H](C)CO)C(=O)Cc2cc(NC(=O)CCN3CCOCC3)ccc2O[C@@H]1CN(C)Cc1ccc(C(=O)Nc2ccccc2N)cc1 | inactive
54 | COc1ccc(NC(=O)N(C)C[C@H]2Oc3c(NC(=O)C4CC4)cccc3C(=O)N([C@H](C)CO)C[C@H]2C)cc1 | inactive
55 | C[C@@H]1CCCCO[C@H](CN(C)C(=O)Cc2ccccc2)[C@H](C)CN([C@@H](C)CO)C(=O)c2cc(NC(=O)Nc3ccccc3)ccc2O1 | inactive
56 | Cn1cc(N2C[C@]3(COCCN(C(=O)C4CC4)C3)OCC2=O)cn1 | inactive
57 | COC1=C(OC)C(=O)C(C/C=C(\C)CC/C=C(\C)CC/C=C(\C)CC/C=C(/C)CC/C=C(\C)CC/C=C(\C)CC/C=C(\C)CC/C=C(\C)CC/C=C(\C)CCC=C(C)C)=C(C)C1=O | inactive
58 | COC1=C(OC)C(=O)C(CC=C(C)CCC=C(C)CCC=C(C)CCC=C(C)CCC=C(C)CCC=C(C)CCC=C(C)CCC=C(C)CCC=C(C)CCC=C(C)C)=C(C)C1=O | inactive
59 | C[C@H](CO)N1C[C@H](C)[C@@H](CN(C)Cc2ccc(Oc3ccccc3)cc2)Oc2ccc(NC(=O)Nc3ccc4c(c3)OCO4)cc2CC1=O | active
60 | C[C@H]1CN([C@@H](C)CO)C(=O)c2cc(NC(=O)Nc3ccc(C(F)(F)F)cc3)ccc2O[C@H]1CN(C)Cc1ccc(C(=O)Nc2ccccc2N)cc1 | active
